Target: T1, USP38, Q8NB14
T1 chain: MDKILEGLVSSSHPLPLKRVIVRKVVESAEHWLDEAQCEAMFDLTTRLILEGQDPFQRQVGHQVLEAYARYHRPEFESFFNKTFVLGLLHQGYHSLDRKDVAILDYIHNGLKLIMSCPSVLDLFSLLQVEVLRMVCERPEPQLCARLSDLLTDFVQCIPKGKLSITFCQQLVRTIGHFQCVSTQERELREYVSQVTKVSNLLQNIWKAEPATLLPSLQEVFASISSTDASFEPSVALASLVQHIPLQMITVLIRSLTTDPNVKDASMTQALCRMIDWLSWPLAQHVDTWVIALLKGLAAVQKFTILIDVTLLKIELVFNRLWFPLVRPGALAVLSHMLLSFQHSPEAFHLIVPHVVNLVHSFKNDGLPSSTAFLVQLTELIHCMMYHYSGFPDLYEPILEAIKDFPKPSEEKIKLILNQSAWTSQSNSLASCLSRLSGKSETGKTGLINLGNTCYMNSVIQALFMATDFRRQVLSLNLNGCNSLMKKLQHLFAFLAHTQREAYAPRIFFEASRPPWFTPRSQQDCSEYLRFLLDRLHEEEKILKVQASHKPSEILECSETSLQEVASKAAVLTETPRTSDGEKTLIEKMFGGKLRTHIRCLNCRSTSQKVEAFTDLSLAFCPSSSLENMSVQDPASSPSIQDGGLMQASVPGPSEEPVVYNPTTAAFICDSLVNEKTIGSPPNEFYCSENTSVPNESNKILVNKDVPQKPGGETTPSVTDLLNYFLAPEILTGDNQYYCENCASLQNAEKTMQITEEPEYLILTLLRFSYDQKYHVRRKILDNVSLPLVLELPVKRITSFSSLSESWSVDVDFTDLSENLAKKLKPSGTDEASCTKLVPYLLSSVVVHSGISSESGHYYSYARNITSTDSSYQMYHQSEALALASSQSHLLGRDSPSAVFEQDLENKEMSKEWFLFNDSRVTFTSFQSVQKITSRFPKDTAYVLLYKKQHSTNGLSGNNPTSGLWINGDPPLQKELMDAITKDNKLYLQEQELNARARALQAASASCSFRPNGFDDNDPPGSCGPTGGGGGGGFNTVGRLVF
Assay: median log2 fold change of GCK-ALFA target abundance (FLAG IP / Myc IP barcode read proportion) (log2 ratio); each designed protein is fused to an ALFA-tag nanobody in HEK293 cells to bring the named protein to FLAG-tagged glucokinase (GCK); Myc marks an untargeted standard; higher = target protein stabilised (more abundant)
Conditions: target protein: 3xFLAG-MCP-GCK-ALFA reporter; HEK293 landing pad (RPLP)
Outline: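 Binders fused to an ALFA nanobody were recombined as a library into HEK293 landing-pad cells, which were induced with 2 μg mL^−1 doxycycline and then transfected to express a FLAG-tagged target and a Myc-tagged standard. After 48 h, circular RNA barcodes recovered by anti-FLAG and anti-Myc immunoprecipitation of lysates were reverse transcribed, amplified and sequenced. Each binder's target abundance is the median log2 ratio of FLAG to Myc barcode read proportions, from barcodes present at ≥10^−7 in both replicates, binders carrying ≥3 barcodes per replicate, a 10^−6 pseudocount and pooled replicates.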

Row | Binder | median log2 fold change
1 | usp_38_diff_out_14_54_126 (protein) SERLRRLLEEARRKLAEAERYLEEAEKALEEGAPLEEIERLLDEAARALGAAARALREAATLATDPESRAELEELRARADELTDRYTELAREAFLRRLEE | 0.0528
2 | usp_38_diff_out_14_54_123 (protein) SEELEELLEEARRALEEARRALREAERLLREGGPLEEVREALDRAARAIGRLGEALRRARALATDPEVLKELERLEKEADELVDRYTELARRALEMEAER | 0.491
3 | usp_38_diff_out_14_54_125 (protein) MEELEKLLKEAEKALKEAEKALAAAEALLEAGGPLAEIRALLDAAARAIGAAGEALRKARALATDPEVKKKLEELRKRADELVDRYNELARRALEREAAA | -0.00832
4 | usp_38_diff_out_14_54_127 (protein) DEEIKRLLEEARKYLEEAKKALAELKELVAAGAAPEEVFAAYDKAADAIAKAGEAIRRLMRLSTDPEVRKEAREIQEEADKLVDEMTEAVTAAQEKAAEA | 0.232
5 | usp_38_diff_out_14_54_128 (protein) DEEIERLLEEARKKLEELKKLKEELKKLVKAGASMEEIFAAYDKAADAAAAAGEAIRRLRKLSTDPEVKEEARKLEEEVNKLLDEVTELVTEALERAAER | -0.492
6 | usp_38_diff_out_14_75_129 (protein) SEREKLEERLEAAEARLAALVAAGVISGRTEVKLGAVLHVARLAIEQGDLETAEKLLEIVEKALADPANADKILDENEDFIVSTYKELALRELEEEEKKR | 0.261
7 | usp_38_diff_out_14_54_124 (protein) MEELERLLEEAERALREAEEALERAERLLEEGGPLEEIRRELDRAARAIGRLGEALRRARALATDPEVKKRLEELEKKADELVDRYNELARRALEMEAER | 0.191
8 | usp_38_diff_out_14_75_132 (protein) SEKEELEKRLEELEKRLEELEKEGKLTGRLVVELGGVLHVAREAIEAGKLETAKKLLEIAEQALEDPERAREILRENEDFIVDTYKELALEEIEKEEAER | -0.63
9 | usp_38_diff_out_14_75_134 (protein) SEKEELEERLAALEARLEALVAEGVISGRLEVELGAVLHTARLAIEAGRLEEARRLLDIAEEALADPARAREILRANEDFIVSTHLRLELERLAAEEAAR | 0.0715
10 | usp_38_diff_out_14_2_99 (protein) AKEELEKATKETLKVLKEAIKKAKELLKEVKKDPSKAEEATKKLFEEWDKAADAVGKLAKLIEEHKEERKLNKEAIEKVNKELTELTKVTLEALEEAAKA | -0.478
11 | usp_38_diff_out_14_75_136 (protein) SEREELRARLAAARARLDALVAAGVISGRLEVELGAVLHVAALAIEAGDLETARRLLDIVEAALADPARAREILRAAEDFIVDAYKRLELRRIEEEEEER | 0.0109
12 | usp_38_diff_out_14_75_130 (protein) SMKEELEKRLEELEERLKELEEKGVLTGRTVVELGGVLYVARLAIEAGDLETAEKLLEIAEKALEDPENAKEILDENEDFIVSTHIELELRRIEEEEAAR | -0.097
13 | usp_38_diff_out_14_75_131 (protein) SEREELERRLEELRARLAALEAAGVITGRKVVKLGGALHVAELAIRAGRLEEARKILDIVEEALDDPERADEILDENEDFIVDTYKELALAEIEAEEAAR | 0.103
14 | usp_38_diff_out_14_2_98 (protein) AEEELKKATEETLKVLDEAIKKAKELKERVKKDPSLAEEAREELFKAWDKAADAVGELAKLMEEHRELRELNKKAVEEVNKKLTELTEELLEALELAAEA | -0.576
15 | usp_38_diff_out_14_75_133 (protein) SEREELEKRLEELRARLAALVAAGVISGRLEVELGAVLYTAELAIEAGKLEEAKKLLDIAEAALDDPANAKAILDANEDFIVSTYKELELERIEREEEEE | 0.198
16 | usp_38_diff_out_14_75_135 (protein) SEREELERRLEELEERLARLVAEGVISGRTEVKLGAVLHVARLAIEEGRLEEARKLLEIVERALADPERADEILEENEDFIVSTYLELELRRLAEEEAKR | -0.475

From the supplement of paper PMC12632987
